Data reported in PubChem BioAssay (NCI).
About 79,000 compounds went through this panel and 15% of them were active in at least one assay; those are over-represented in the sample as a whole. Activity calls are given as the source filed them. No stated cut-off is given here; in the data, active means growth inhibition above about 70%; inactive means the rest.

Columns and labels:
[1] = NCI Yeast Anticancer Drug Screen. Data for the rad50 strain (AID 155);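 further: 0% = growth of vehicle-only cultures of the same strain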; conditions: S. cerevisiae rad50 strain growth inhibition, hits give high values
How it was run: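 Vehicle-treated cultures provide the reference for the growth inhibition reported for compound-exposed, repair-deficient yeast.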

[2] = NCI Yeast Anticancer Drug Screen. Data for the mec2-1 strain (AID 157); conditions: S. cerevisiae mec2-1 strain, hits give high values
How it was run: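 Test agents were screened against the mec2-1 yeast strain, with defined DNA repair or cell cycle alteration. Growth was scored as inhibition against vehicle-only controls.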

[3] = NCI Yeast Anticancer Drug Screen. Data for the sgs1 mgt1 strain (AID 161);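 further: 0% = growth of cultures given vehicle only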; conditions: S. cerevisiae sgs1 mgt1 strain, hits give high values
How it was run: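 Genetically altered yeast, compound exposure, growth inhibition relative to vehicle.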

[4] = NCI Yeast Anticancer Drug Screen. Data for the cln2 rad14 strain (AID 165);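 further: 0% = growth equal to vehicle treated cultures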; conditions: S. cerevisiae cln2 rad14 strain, hits give high values
How it was run: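 Growth of compound-exposed yeast (cln2 rad14 genotype) measured and expressed as inhibition relative to vehicle.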

[5] = NCI Yeast Anticancer Drug Screen. Data for the bub3 strain (AID 167); conditions: S. cerevisiae bub3 mutant strain, hits give high values
How it was run: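 Mutant yeast screening strain plus compound; vehicle-treated cultures serve as the 0% inhibition reference.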

[6] = NCI Yeast Anticancer Drug Screen. Data for the mlh1 rad18 strain (AID 175); conditions: S. cerevisiae mlh1 rad18 strain growth inhibition, hits give high values
How it was run: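 In this whole-cell yeast screen, a strain with altered DNA damage repair is challenged with compound, and its growth is measured against matched vehicle-treated controls.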

[7] = at 5.0 µM (retest, dose inferred, filed as 0.5)
[8] = at 50.0 µM (retest, dose inferred, filed as 5.0)

Measured: growth inhibition

CCCCCCCCCCSCCO
active: [1]; [8] 88% | [1]; at 50.0 µM 92.7% | [2]; [8] 92% | [2]; at 50.0 µM 94% | [3]; [7] 99% | [3]; [8] 93% | [3]; at 50.0 µM 93.5% | [4]; [7] 78% | [4]; [8] 99% | [4]; at 50.0 µM 92.3% | [5]; [7] 100% | [5]; [8] 97% | [5]; at 50.0 µM 92.5% | [6]; [8] 97% | [6]; at 50.0 µM 92.7%
inactive: [1]; [7] 30% | [2]; [7] 51% | [6]; [7] 42%

CN(C)c1nc(Cl)nc2c1ncn2C1OCC(O)C(O)C1O (stereo not given)
inactive: [1]; [7] -4% | [1]; [8] 3% | [1]; at 50.0 µM 10.7% | [2]; [7] -8% | [2]; [8] 4% | [2]; at 50.0 µM 22% | [3]; [7] 9% | [3]; [8] 7% | [3]; at 50.0 µM 5.05% | [4]; [7] 1% | [4]; [8] -6% | [4]; at 50.0 µM 1.25% | [5]; [7] -1% | [5]; [8] -7% | [5]; at 50.0 µM -5.1% | [6]; [7] 11% | [6]; [8] 11% | [6]; at 50.0 µM 42.5%

O=C(O)/C(=C/c1ccccc1)c1ccc2ccccc2c1Br
inactive: [1]; [7] 11% | [2]; [7] 1% | [3]; [7] 7% | [4]; [7] -18% | [5]; [7] -10% | [6]; [7] 33%
active: [1]; [8] 99% | [1]; at 50.0 µM 99.6% | [2]; [8] 100% | [2]; at 50.0 µM 99.7% | [3]; [8] 100% | [3]; at 50.0 µM 99.7% | [4]; [8] 99% | [4]; at 50.0 µM 99.2% | [5]; [8] 99% | [5]; at 50.0 µM 99.7% | [6]; [8] 99% | [6]; at 50.0 µM 99.7%

COC(=O)c1n[nH]c(C(C)C)c1N=NN(C)C
inactive: [1]; [7] 29% | [2]; [7] -35% | [3]; [7] -27% | [4]; [7] -11% | [5]; [7] -38% | [6]; [7] -77%
active: [1]; [8] 95% | [1]; at 50.0 µM 98.9% | [2]; [8] 97% | [2]; at 50.0 µM 99.1% | [3]; [8] 96% | [3]; at 50.0 µM 99% | [4]; [8] 98% | [4]; at 50.0 µM 99% | [5]; [8] 96% | [5]; at 50.0 µM 98.3% | [6]; [8] 96% | [6]; at 50.0 µM 99.2%

COC(=O)c1cn(NS(=O)(=O)c2ccc(OC)cc2)cc1C(=O)OC
inactive: [1]; [7] -6% | [1]; [8] 8% | [1]; at 50.0 µM 16.4% | [2]; [7] -5% | [2]; [8] 4% | [2]; at 50.0 µM 6.65% | [3]; [7] -6% | [3]; [8] 14% | [3]; at 50.0 µM 29.8% | [4]; [7] -1% | [4]; [8] 0% | [4]; at 50.0 µM 33.9% | [5]; [7] -5% | [5]; [8] 8% | [5]; at 50.0 µM -1.9% | [6]; [7] -5% | [6]; [8] 6% | [6]; at 50.0 µM 20.9%

C(=NCCC[Si]12OCCN(CCO1)CCO2)c1ccc(C=NCCC[Si]23OCCN(CCO2)CCO3)cc1
active: [2]; at 50.0 µM 98.3% | [4]; at 50.0 µM 87.7% | [5]; at 50.0 µM 76.5%
inactive: [1]; [7] 3% | [1]; [8] -3% | [1]; at 50.0 µM 38.1% | [2]; [7] 2% | [2]; [8] 3% | [3]; [7] -1% | [3]; [8] -2% | [3]; at 50.0 µM 1.65% | [4]; [7] 3% | [4]; [8] -4% | [5]; [7] 1% | [5]; [8] -3% | [6]; [7] 3% | [6]; [8] 3% | [6]; at 50.0 µM 54%

CC(O)CC(O)CC1CCCO1 (stereo not given)
active: [5]; at 50.0 µM 82.7%
inactive: [1]; [7] 5% | [1]; [8] 22% | [1]; at 50.0 µM 39.2% | [2]; [7] 1% | [2]; [8] 9% | [2]; at 50.0 µM 35.6% | [3]; [7] 1% | [3]; [8] 4% | [3]; at 50.0 µM 25.2% | [4]; [7] 2% | [4]; [8] 9% | [4]; at 50.0 µM 33.1% | [5]; [7] 3% | [5]; [8] 19% | [6]; [7] 3% | [6]; [8] 8% | [6]; at 50.0 µM 41.2%

O=C(Nc1cccc2ccccc12)OCC1CCc2ccccc2C1 (stereo not given)
inactive: [1]; [7] -1% | [1]; [8] 6% | [1]; at 50.0 µM 12.9% | [2]; [7] -6% | [2]; [8] 2% | [2]; at 50.0 µM 22.6% | [3]; [7] -4% | [3]; [8] 17% | [3]; at 50.0 µM 54.2% | [4]; [7] -8% | [4]; [8] -9% | [4]; at 50.0 µM 9.25% | [5]; [7] -2% | [5]; [8] 29% | [6]; [7] -5% | [6]; [8] 27% | [6]; at 50.0 µM 31.1%
active: [5]; at 50.0 µM 72.2%

CC(O)(CO)CC(C)(O)CO (stereo not given)
active: [4]; at 50.0 µM 77%
inactive: [1]; [7] -2% | [1]; [8] -10% | [1]; at 50.0 µM 12.9% | [2]; [7] 3% | [2]; [8] -6% | [2]; at 50.0 µM -7.2% | [3]; [7] -1% | [3]; [8] -9% | [3]; at 50.0 µM 1.8% | [4]; [7] -2% | [4]; [8] -14% | [5]; [7] 2% | [5]; [8] -1% | [5]; at 50.0 µM -1.05% | [6]; [7] 1% | [6]; [8] -11% | [6]; at 50.0 µM -7.45%

CC(=O)N/N=C/c1ccc([N+](=O)[O-])o1
inactive: [1]; [7] 13% | [1]; [8] 34% | [2]; [7] 2% | [2]; [8] 22% | [2]; at 50.0 µM 43.1% | [3]; [7] 12% | [3]; [8] 50% | [4]; [7] 5% | [4]; [8] 13% | [4]; at 50.0 µM 35.5% | [5]; [7] 5% | [5]; [8] 22% | [5]; at 50.0 µM 58.5% | [6]; [7] 17% | [6]; [8] 61%
active: [1]; at 50.0 µM 70.2% | [3]; at 50.0 µM 81.8% | [6]; at 50.0 µM 84.8%
